Compound activity (PubChem)
Rows were chosen to be rich in hits. Some 11% of all compounds tested hit in one or more screens of this group.
PNC assembly inh = High Content Assay for Compounds that inhibit the Assembly of the Perinucleolar Compartment. hit rate 3.1% among 140,000. activity change (PNC), negative = inhibition, % at 10 µM. PC3M PTB-GFP, PNC prevalence imaging, 16 h; active compounds read low;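 active means readout at or below -70, meaning at least 70% loss of cells showing the perinucleolar compartment, a nuclear body marking cancer cells; inconclusive means readout between -30 and a set limit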;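 further: plate controls were DMSO wells for no effect and camptothecin positive control wells for full effect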
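Compounds are pinned in duplicate onto adhered PC3M cells stably expressing GFP-tagged PTB and incubated 16 h at 37 C. Cells are then fixed, nuclei stained with Hoechst, and PNC-positive cells counted.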
HPGD inh = qHTS Assay for Inhibitors of HPGD (15-Hydroxyprostaglandin Dehydrogenase); purified HPGD, NADH fluorescence kinetic, PGE2 substrate; hit rate 4.3% among 150,000; 15-hydroxyprostaglandin dehydrogenase [NAD(+)] (Homo sapiens), P15428; Potency, µM, for the others: at the highest dose activity change, negative = inhibition, hits mostly inhibitors; further: potency means the concentration at half of the fitted maximal effect; on the % scale 0 is the no-effect control and ±100 the full control effect
Target sequence (P15428 whole entry, looked up): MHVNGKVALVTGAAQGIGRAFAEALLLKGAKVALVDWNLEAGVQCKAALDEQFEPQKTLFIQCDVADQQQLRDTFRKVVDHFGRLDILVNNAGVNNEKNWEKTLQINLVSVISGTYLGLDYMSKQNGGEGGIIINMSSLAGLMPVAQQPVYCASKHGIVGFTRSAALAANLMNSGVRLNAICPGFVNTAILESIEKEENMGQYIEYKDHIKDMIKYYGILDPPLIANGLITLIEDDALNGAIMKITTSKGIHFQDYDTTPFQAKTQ
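NADH formation kinetics: reaction with 30 uM PGE2 and 1 mM NAD+ (final), 20 nM enzyme, Tris-HCl pH 8 with Tween 20, after 15 min compound preincubation at room temperature. Fluorescence change, last versus first of five reads.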
HTT ATP protect = qHTS Multiplex Assay to Identify Dual Action Probes in a Cell Model of Huntington: Cytoprotection (ATP); Potency, µM (top dose mostly 56.4 µM), for inactives: cytoprotection (ATP increase), actives largely listed as activators; AID 1471, 2008; PC12 HTT-Q103 induced, cytoprotection, ATP luminescence, 40 h; hit rate 0.14% among 230,000; active means well fitted curve in the direction sought with a large enough effect; inconclusive means small, poorly fitted or top-dose-only effect, or another doubt; inactive means no such curve, though single readings can be large; an effect the other way counts as inactive or inconclusive; further: potency means the concentration at half of the fitted maximal effect; % of control where 0% means no effect; nearly all actives have a fitted effect of over 45% in size
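ATP quantification (ATPlite) reports survival of PC12 cells in which tebufenozide, 100 nM final, switches on Htt exon 1 with 103 glutamines linked to GFP; compounds are titrated.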
ALDH1A1 inh = qHTS Assay for Inhibitors of Aldehyde Dehydrogenase 1 (ALDH1A1) | hit rate 7.3% among 220,000 | Purified ALDH1A1, NADH fluorescence, propionaldehyde substrate | Potency, µM (titrated, usually from 75.3 µM), without a hit: at the top dose activity, negative = inhibition, actives largely listed as inhibitors | Aldehyde dehydrogenase 1A1 (Homo sapiens), P00352;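 further: potency means the concentration at half of the fitted maximal effect; plate controls were no enzyme wells and a reference inhibitor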
Target sequence (P00352 whole entry, looked up): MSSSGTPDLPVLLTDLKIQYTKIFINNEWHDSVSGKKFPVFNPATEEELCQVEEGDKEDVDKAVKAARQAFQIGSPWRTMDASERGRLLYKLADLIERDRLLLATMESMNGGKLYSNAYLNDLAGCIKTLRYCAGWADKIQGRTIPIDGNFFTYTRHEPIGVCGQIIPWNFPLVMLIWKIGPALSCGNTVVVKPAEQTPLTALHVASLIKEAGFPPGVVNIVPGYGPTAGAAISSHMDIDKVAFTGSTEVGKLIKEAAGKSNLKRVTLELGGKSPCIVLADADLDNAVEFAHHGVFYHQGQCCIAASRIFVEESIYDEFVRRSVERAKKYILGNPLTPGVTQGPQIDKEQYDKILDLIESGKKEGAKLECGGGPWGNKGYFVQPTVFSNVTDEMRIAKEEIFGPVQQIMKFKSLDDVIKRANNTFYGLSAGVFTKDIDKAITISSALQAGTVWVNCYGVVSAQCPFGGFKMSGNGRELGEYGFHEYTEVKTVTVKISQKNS
GoLoco inh red = qHTS Assay for Inhibitors of RGS12 GoLoco Motif Activity (Red Fluorophore). Guanine nucleotide-binding protein G(i) subunit alpha-1 (Homo sapiens), P63096. Gai1:RGS12 GoLoco peptide FP, rhodamine, 10 min. Potency, µM (doses to about 61.6 µM), without a hit: top-dose activity, negative = inhibition, usual class: inhibitors. hit rate 0.44% among 230,000. AID 880, 2007; active means well fitted inhibition curve with a large enough effect, not every such curve was filed as active; inactive means no such curve, though single readings can be large or run the other way; further: potency means the concentration at half of the fitted maximal effect; on the % scale 0 is the no-effect control and ±100 the full control effect; nearly all actives have a fitted effect of over 30% in size
HttQ103 aggreg = qHTS Multiplex Assay to Identify Dual Action Probes in a Cell Model of Huntington: Aggregate Formation (GFP); PC12 HttQ103-GFP aggregates, Acumen cytometry, 40 h; AID 1688, 2009; Potency, µM (titrated, usually from 46.1 µM), inactives show at the highest dose activity change, negative = inhibition, most hits filed as inhibitors; hit rate 1.1% among 220,000; active means well fitted curve in the direction sought with a large enough effect; inconclusive means small, poorly fitted or top-dose-only effect, or another doubt; inactive means no such curve, though single readings can be large; an effect the other way counts as inactive or inconclusive; further: potency means the concentration at half of the fitted maximal effect; on the % scale 0 is the no-effect control and ±100 the full control effect; nearly all actives have a fitted effect of over 60% in size
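Ecdysone-promoter PC12 model expressing HTT exon 1 Q103 fused to GFP, induced by tebufenozide at 100 nM final. Compounds titrated; aggregates sized 1–25 µm scored on a 488 nm laser cytometer.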
* hit, by the source's call; ? = inconclusive; . = not tested or not shown; [ ] = remark or other dose. Unless noted, the call rests on the fitted dose curve; in most records, active means well fitted inhibition curve with a large enough effect (not every such curve was filed as active); inconclusive means small, poorly fitted or top-dose-only effect, or another doubt; inactive means no such curve, though single readings can be large or run the other way.

SMILES	PNC assembly inh	HPGD inh	HTT ATP protect	ALDH1A1 inh	GoLoco inh red	HttQ103 aggreg
O=S(=O)(Nc1ccc2c(c1)OCO2)c1cccs1	-1.9	-29.6%	-7.0%	4.7%	-1.7%	-4.5%
O=C(NC1CCCCC1)C(c1ccc2ncccc2c1)N(Cc1ccc2c(c1)OCO2)C(=O)c1ccc2c(c1)OCCO2 (configuration not stated)	-24.5	-13.9%	3.7%[10 µM]	28.2µM*	3.1%	9.2%
CSC1=N/C(=C\c2ccc(Cl)cc2)C(=O)N1N(C)C	.	.	-3.0%[10 µM]	5.1%	20.1%	6.6%[9.22 µM]
O=C(Nc1cccc2ccccc12)c1cc2c(cc1Br)OCO2	.	.	5.8%[10 µM]	-9.7%	9.9%	4.5%[9.22 µM]
CC1=CC(C)(C)N(C(=O)CSc2ncn[nH]2)c2ccccc21	?	-6.9%	18.7%[10 µM]	12.6µM*	-13.1%	19.0%
Cc1cccc(N2CN(Cc3ccco3)CNC2=S)c1C	?	4.3%	14.6%[10 µM]	6.4%	11.9%	-27.9%
Cc1ccc(O)c(-c2cc(C(=O)Nc3ccc(S(=O)(=O)N4CC(C)OC(C)C4)cc3)[nH]n2)c1 (configuration not stated)	8.9	12.6µM*	4.3%[10 µM]	2.9%	-3.6%	-7.4%
O=c1c(-c2ccccc2)nc2cncnc2n1Cc1ccccc1	.	.	10.8%	?	-1.2%	.
O=C(O)Cc1cccc(OCCCN(Cc2cccc(C(F)(F)F)c2Cl)CC(c2ccccc2)c2ccccc2)c1	.	-18.5%	-334.3%	?	8.3%	.
CN1[C@H](Cc2ccccc2)C=C[C@]1(C)C(=O)NCC1CC1	.	-18.6%	18.8%	28.2µM*	-6.9%	.
O=[N+]([O-])c1cc(-c2ncccn2)c([N+](=O)[O-])s1	42.1	28.2µM*	.	2.24µM*	-10.4%	?
O=S(=O)(c1ccccc1F)N1CCN(C(=S)NCc2ccccc2)CC1	.	.	.	15.8µM*	-6.0%	4.2%
CCN(CC)c1ccc(/C=N/N2CCN(Cc3ccc(C)cc3)CC2)c(O)c1	?	-10.4%	-13.6%	?	-2.1%	0.631µM*
CC(C)CC(=O)N1CCN(Cc2ccccc2[N+](=O)[O-])CC1	.	.	1.2%[10 µM]	0.0891µM*	-13.2%	-0.8%[9.22 µM]
COC(=O)C/C=C/C(C)C(OCc1cccc(-c2ccccc2)c1)C1CCCCC1 (configuration not stated)	.	.	0.6%[10 µM]	2.7%[13.5 µM]	.	.
CC(C)Nc1cccnc1N1CCN(C(=O)c2cc3cc(NS(C)(=O)=O)ccc3[nH]2)CC1	.	.	-0.5%	.	.	11.0%
CN(C)C(=O)c1c(NC(=O)c2ccco2)sc2c1CCCCC2	-0.6	-15.9%	-13.4%[10 µM]	?	-6.7%	-7.0%
COC(=O)c1ccc(-c2ccc(C(=O)N3CCCN(C)CC3)cc2)cc1	-3.8	1.26µM*	0.1%	14.3%	-4.1%	-15.5%
C=CCn1c(O)c(N=NC(=O)c2ccccc2NS(=O)(=O)c2cccs2)c2ccccc21	5.1	.	-15.6%[10 µM]	4.47µM*	.	23.3%
Nc1cc(N)nc(SCC(=O)NCC2CCCO2)n1 (configuration not stated)	-1.7	-14.0%	-10.3%[10 µM]	0.7%	8.3%	10.2%
Cc1ccc(S(=O)(=O)N(C)Cc2ccc(-c3nnc4n3CCC4)cc2)cc1	2.8	4.47µM*	-3.4%[10 µM]	-8.8%	2.8%	-9.1%
CCCCC(=O)NNC(=S)NC(=O)c1ccc([N+](=O)[O-])cc1	.	.	-25.6%	5.62µM*	-9.6%	-18.6%
Cc1ccc2nc(N3C(=O)C(O)=C(C(=O)c4cc5ccccc5o4)C3c3cccs3)sc2c1 (configuration not stated)	?	-28.5%	-5.5%	20µM*	36.2%	-4.2%
CCc1cc2cc3c(cc2nc1SCC(=O)N1CCN(C(=O)c2ccco2)CC1)OCO3	-23.8	-17.1%	-36.7%	?	-0.9%	-2.6%[9.22 µM]
Cc1cc(C(F)F)n2ncc(C(=O)N3CCCCC3)c2n1	-7.3	11.2µM*	-3.3%[10 µM]	0.4%	-3.0%	14.2%
SMILES	PNC assembly inh	HPGD inh	HTT ATP protect	ALDH1A1 inh	GoLoco inh red	HttQ103 aggreg
CCN1C(=O)C(O)(CC(=O)c2ccc3c(c2)OCCO3)c2ccccc21 (configuration not stated)	19.3	-15.6%	-14.4%	?	-0.5%	1.9%
CCN(CC)c1ccc(NC(=S)Nc2ccc(F)cc2)cc1	.	.	-65.1%	11.2µM*	16.2%	?
CCC(=O)Nc1cc(-c2nn(C)c(=O)c3ccccc23)ccc1N1CCOCC1	19.2	-12.1%	-13.7%	?	4.8%	-2.6%
COc1ccc(S(=O)(=O)N2CCC(C(N)=O)(N3CCCCC3)CC2)cc1	?	-3.9%	-2.3%	17.8µM*	-11.9%	-3.5%
CC(C)(C)C(=O)CC1(O)C(=O)N(Cc2ccc(Cl)cc2)c2ccccc21 (configuration not stated)	15.9	-6.9%	-0.4%	?	8.6%	7.1%
CS(=O)Cc1cc(Sc2ccccc2)nc(-c2ccncc2)n1 (configuration not stated)	.	.	-30.3%	8.91µM*	-6.8%	3.3%
Cc1[nH]c(=S)sc1Cc1ccc(F)cc1	40.2	15.8µM*	4.5%[10 µM]	?	-3.9%	4.3%
O=c1ncn(-c2ccc(F)cc2)c2ncccc12	-12.4	-5.6%	-1.8%	2.3%	9.6%	8.7%
C[C@H](N)C1CCC(C(=O)Nc2ccncc2)CC1 (some centres not stated)	.	.	8.2%[1.9 µM]	.	.	.
CCn1c(SCC(=O)NCc2ccccc2)nc2nc3c(cc2c1=O)CCCC3	.	.	-9.5%[10 µM]	-16.1%	4.0%	6.4%
CC(NC(=O)c1sc2cc([N+](=O)[O-])ccc2c1Cl)C(C)(C)C (configuration not stated)	-0.1	.	-26.2%[10 µM]	0.562µM*	.	27.6%
COc1cccc(-n2c(SC3CCOC3=O)nc3ccccc3c2=O)c1 (configuration not stated)	-100.0*	-13.2%	6.3%[10 µM]	-8.1%	11.7%	5.2%
C=CCNc1nc(Nc2ccc(-c3nc4ccccc4o3)cc2)nc(N2CCOCC2)n1	-2.8	?	-81.3%[10 µM]	?	20.0%	?
O=C(O)CC(=O)Nc1ccccc1	0.9	-2.0%	-3.0%	-2.6%	3.1%	-1.4%
Cc1ccccc1OCc1nc2ccccc2c(=O)n1NC(=O)c1ccco1	-100.0*	-11.5%	31.9%[10 µM]	4.6%	-4.4%	-12.0%
